Measurements from PubChem BioAssay (NCATS).
Results filed as inconclusive are left out. Activity calls are given as the source filed them. The call rests on the fitted dose curve; in most records, active means well fitted inhibition curve with a large enough effect; inconclusive means small, poorly fitted or top-dose-only effect; inactive means flat fitted curve, though single readings scatter.

Tested on: CRL-7250
Experiment: qHTS assay to identify novel small-molecules to repurpose for Merkel cell carcinoma treatment (AID 1296009); further: nearly all actives have a fitted effect of over 60% in size
Settings: MCC and control cell lines, CellTiter-Glo viability, 72 h; series mostly up to 92 µM; activity change, negative = cytotoxicity: at the top concentration
Method in brief: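 Luminescence from CellTiter-Glo, read 10 min after addition at room temperature, reported viability following a 72 hr, 37 degree celsius treatment with NPC or MIPE compounds in titration; values normalized to plate controls.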

SMILES	outcome
CNC(=O)c1ccc2cc([C@@]3(O)CCn4cncc43)ccc2c1	inactive
CC1OC(O[C@H]2[C@@H](O)C[C@@]3(C)C([C@H](O)C[C@]4(C)C3CC=C3C5CC(C)(C)CC[C@]5(C(=O)OC5OC(CO)C(O)C(O)C5OC5OCC(OC6OCC(OC7OCC(O)C(O)C7O)C(O)C6O)C(OC6OCC(O)(CO)C6O)C5O)CC[C@]34C)[C@]2(C)CO)C(O)C(O)C1O (stereo partly specified)	inactive [at 9.27 µM]
C[C@H]1CC[C@@]2(OC1)O[C@H]1CC3C4CC[C@H]5C[C@@H](O)CC[C@]5(C)C4=CC(=O)[C@]3(C)[C@H]1[C@@H]2C (stereo partly specified)	inactive [at 17.4 µM]
COC1CC(O[C@H]2CC[C@@]3(C)C(=CC[C@]4(O)C3[C@H](OC(C)=O)[C@@H](OC(=O)c3ccccc3)[C@]3(C)[C@@H](C(C)=O)CC[C@@]34O)C2)OC(C)C1OC1CC(OC)C(OC2CC(OC)C(OC3OC(C)C(OC4OC(CO)C(O)C(O)C4O)C(OC)C3O)C(C)O2)C(C)O1 (stereo partly specified)	inactive [at 9.27 µM]
CC1CC=C2C1CC1(O)C(=O)CC2(C)C1(C)CO (stereo unspecified)	inactive
O=C1NC(Cc2ccccc2)C(=O)N2CCCC12 (stereo unspecified)	inactive
C=CC1(C)C=C2C(=O)CC3C(C)(C)CCCC3(C(=O)O)C2(O)CC1 (stereo unspecified)	inactive
CCOC(=O)c1cc(C#N)c(N2CCC(C(=O)NS(=O)(=O)Cc3ccccc3)CC2)nc1C	inactive
NCc1c[nH]c(=S)n1[C@@H]1CCc2c(F)cc(F)cc2C1	inactive
CC(c1ncncc1F)C(O)(Cn1cncn1)c1ccc(F)cc1F (stereo unspecified)	inactive
COc1c2c(c(C)c3c1C(=O)OC3)OC1(C)CC(O)C(C(C)(C)O)C(C)(CCC(=O)O)C1C2 (stereo unspecified)	inactive [at 17.4 µM]
